Compound activity as filed in PubChem.
In the library only some 2.4% were active in any assay of this set; here they are far more common.
M1 ag – activates human CHRM1 receptor; 360,000 tested, 0.33% active; AID 588814; activation, % at 3 µM; P11229; CHO-K1 hM1, Fluo-8 calcium fluorescence, agonist mode; 0% DMSO, 100% acetylcholine EC100;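 active means activation above the run's mean compound activation plus 3 SD, cut at about 16% in these data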;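 further: peak over basal fluorescence ratio within a 140 s kinetic read after compound addition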
Target sequence (P11229 whole entry, looked up): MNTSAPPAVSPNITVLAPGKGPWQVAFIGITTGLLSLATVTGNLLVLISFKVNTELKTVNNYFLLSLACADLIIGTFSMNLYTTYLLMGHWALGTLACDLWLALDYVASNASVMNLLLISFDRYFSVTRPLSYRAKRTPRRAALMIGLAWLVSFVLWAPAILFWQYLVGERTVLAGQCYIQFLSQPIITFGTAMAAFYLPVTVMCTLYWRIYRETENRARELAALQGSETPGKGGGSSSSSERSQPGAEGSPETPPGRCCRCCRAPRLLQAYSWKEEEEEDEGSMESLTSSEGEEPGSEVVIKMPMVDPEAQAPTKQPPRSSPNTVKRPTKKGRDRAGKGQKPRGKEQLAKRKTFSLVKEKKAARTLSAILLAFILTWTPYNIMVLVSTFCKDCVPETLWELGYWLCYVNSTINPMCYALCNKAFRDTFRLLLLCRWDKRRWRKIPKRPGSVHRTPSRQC
CHRM1 PAM – potentiates human M1 receptor response to acetylcholine; CHO-K1 hM1, Fluo-8 calcium fluorescence, ACh EC20; 0% = ACh EC20, 100% = maximal ACh; 360,000 tested, 0.088% active; AID 588819; activation, % at 3 µM; in the data active means activation above about 19%, passing the limit was not always enough
CHRM1 antagonist – human CHRM1 antagonism; inhibition, % at 3 µM; AID 588852; CHO-K1 hM1, Fluo-8 calcium fluorescence, ACh EC80 antagonist; 360,000 tested, 1.3% active;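 active means percent inhibition above its own plate's cutoff, namely the mean of that plate's compound wells plus 3 SD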;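 further: peak over basal fluorescence ratio during 140 s after agonist addition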
CHO-K1 Ca PAM – nonselective activator or artifact in parental CHO-K1 calcium assay; ATP EC20, Fluo-8 calcium fluorescence; 0% at ATP EC20, 100% at ATP max; activation, % at 3 µM; 360,000 tested, 0.02% active;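 active means activation above the run cutoff, the mean activation of all test compounds plus 3 SD, cut at about 40% in these data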;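 further: peak over basal fluorescence ratio in a 140 s read after ATP addition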
CHO-K1 Ca antag – counter-screen for M1 antagonists: effect in parental CHO-K1 cells; AID 602250; 360,000 tested, 0.6% active; inhibition, % at 3 µM; ATP-induced calcium, Fluo-8 fluorescence;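 active means inhibition above a per-plate cutoff, the plate's mean sample inhibition plus 3 SD, cut at about 24% in these data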
M1 ag parental – counter-screen for M1 agonists: effect in parental CHO-K1 cells. Fluo-8 calcium fluorescence; scaled to maximal ATP response, vehicle zero. activation, % at 3 µM. 360,000 tested, 0.48% active. AID 602248; in the data active means activation above about 15%;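 further: untransfected CHO-K1 host cells lacking M1 receptor as counterscreen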
A number is an active result; . = inactive.

SMILES	M1 ag	CHRM1 PAM	CHRM1 antagonist	CHO-K1 Ca PAM	CHO-K1 Ca antag	M1 ag parental
Cc1ccccc1C(=O)NNC(=S)NC(=O)c1cccs1	51.1	.	.	.	.	36.6
O=P(CCCCCCCCCP(=O)(c1ccccc1)c1ccccc1)(c1ccccc1)c1ccccc1	.	.	32	.	.	.
CSc1nc(Cc2ccccc2)nc2ccccc12	.	.	.	.	24	.
Cc1ccc(NC(=O)Cc2nn(C)c(=O)c3ccccc23)cc1F	.	.	.	.	.	.
OCCC1CN(Cc2nc(-c3ccccc3)cs2)CCN1CCc1ccccc1 (configuration not stated)	.	.	.	.	.	16
Cc1nnc(NC(=O)c2sc3nc(-c4cccs4)cc(C(F)(F)F)c3c2N)s1	52	.	39	.	.	20
Cc1ccc(C(=O)N/C(=C\c2cccnc2)C(=O)N2CCCC2)cc1	.	.	.	.	.	.
CC(C)C[C@@H](NC(=O)C1CCC(CNC(=O)[C@@H]2CCCN2C(=O)OC(C)(C)C)CC1)C(=O)O (some centres not stated)	.	.	101	.	.	.
CN(Cc1ccccc1)C(=O)CN1C(=O)COc2ccc(S(=O)(=O)N3CCCC3)cc21	.	.	.	.	.	.
COc1ccccc1CCN1CCCC(CN(C)C(=O)c2ccco2)C1 (configuration not stated)	.	.	.	.	.	.
Cc1ccccc1-n1ncc2c1CC(C)(C)CC2NC(=O)CCCN1CCCC1=O (configuration not stated)	.	.	.	.	.	.
COC(=O)CNC(=S)NC(=O)c1ccc(C(C)(C)C)cc1	.	.	72	.	.	.
c1cnc2ncc3sccc3c2c1	.	.	.	.	.	19
Cc1ccc(NC(=O)N2CCC(C(=O)c3ccc(F)cc3)CC2)cc1	.	.	.	.	.	.
Cn1c(=O)c2[nH]c(CCCCc3nc4ccccc4[nH]3)nc2n(C)c1=O	.	.	.	.	.	.
COC(=O)c1c(C)nc2nonc2c1N	.	.	.	.	.	.
CSc1ccc(CNc2ncc(-c3cccc([N+](=O)[O-])c3)n2C)cc1	.	.	65	.	.	.
CCOC(=O)N1CCN(C(=O)c2ccc(S(=O)(=O)Nc3ccc(C)cc3)cc2)CC1	.	.	32	.	.	.
O=[N+]([O-])/C(C(=C(Cl)Cl)N1CCN(Cc2ccccc2)CC1)=C1\NCCN1Cc1ccc(Cl)nc1	.	.	43	.	.	.
CC1CCCN(CCCNC(=O)c2ccc(N3CCCC3=O)cc2)C1 (configuration not stated)	.	.	.	.	.	.
CNC(=O)C[C@H]1C(=O)N(c2ccc(Br)cc2)C[C@@H]1C	.	.	.	.	.	.
NC(=O)c1ccsc1NC(=O)CSc1ccccc1F	.	.	.	.	.	.
CCOc1ccc(-n2c(O)c(/C=N/NC(=O)C3COc4ccccc4O3)c3ccccc3c2=O)cc1 (configuration not stated)	.	.	.	.	.	.
Fc1cccc(Cc2noc(CN3CCSCC3)n2)c1	.	.	.	.	.	.
c1ccc(CN2CCN(C(c3ccccc3)c3ccccc3)CC2)cc1	.	.	44	.	.	.
SMILES	M1 ag	CHRM1 PAM	CHRM1 antagonist	CHO-K1 Ca PAM	CHO-K1 Ca antag	M1 ag parental
O=C(Nc1nnc(-c2ccccc2)o1)c1nc2ccccc2s1	66.5	.	.	.	.	.
CCc1cc(C(=O)N/N=C/c2ccc(OC)cc2)c2ccccc2n1	.	.	.	.	.	.
COc1cc(CNC(=O)C2CCCC2)cc(OC)c1OC	.	27	.	.	.	.
Cn1c(=O)c2cc(NC(=O)CCc3cccnc3)ccc2n1Cc1ccc(F)cc1	.	.	.	.	.	.
O=C(NC(c1ccc(-c2ccccc2)cc1)c1cnccn1)C1CCN(Cc2cccs2)CC1 (configuration not stated)	.	.	.	.	24	.
CCCCn1nnnc1NCc1ccc(N2CCCC2)cc1	.	.	90.5	.	.	.
Cc1csc(N/N=C\c2cccnc2)n1	.	.	.	.	.	17
CC(C)C(C(=O)N1CCN(Cc2ccccc2)CC1)c1ccccc1 (configuration not stated)	.	.	89.0	.	.	.
CCCN(C(=O)CSCc1ccccc1C)c1c(N)n(Cc2ccccc2)c(=O)[nH]c1=O	.	25.9	.	.	.	.
CC(C)NC(=O)N(C)C[C@H]1Oc2ncc(Br)cc2C(=O)N([C@H](C)CO)C[C@@H]1C	.	.	.	.	.	.
Cc1cccc(-n2c(C)cc(/C=N/n3cnnc3)c2C)c1	.	.	70	.	.	.
COc1ccc(C)cc1N(C(=O)c1snc(C(N)=O)c1N)C(C(=O)NC1CCCCC1)c1ccc(C)o1 (configuration not stated)	.	.	.	.	.	.
CCOc1cccc(NC(=O)c2cccc(F)c2)c1	.	.	.	.	.	.
O=C(O)/C=C(\Oc1ccccc1)C1(O)CCCCC1	.	.	.	.	.	.
CC(C)CCC(C)NC(=O)CN1C(=O)NC(C)(c2ccc3ccccc3c2)C1=O (configuration not stated)	25	.	.	.	.	.
Cc1cnn(-c2cc(Oc3ccccc3)ncn2)c1	.	.	.	.	25	.
COc1cccc(/C=C/C2=CC(C)(C)NC(=S)N2)c1	.	.	.	.	.	.
COc1ccc(CCNC(=O)Cn2cnc3sc(C)c(-c4ccc(F)cc4)c3c2=O)cc1OC	18	.	.	.	.	.
CC(C)(C)NC(=O)c1ccccc1-c1nc2ccccc2s1	18.0	.	.	.	.	33.5
Cc1nnc(Cc2ccccc2)c2n[nH]c(C)c12	.	.	.	.	.	.
CCOC(=O)C1CCN(CCC(=O)Nc2cccc(Cl)c2C)CC1	.	.	.	.	.	.
O=C(/C=C/c1ccc(F)cc1)NC(=S)NNC(=O)[C@H]1C[C@@H]1c1ccccc1	49	.	.	.	.	40
COc1ccc(Nc2nc(N)nc(CSC(=S)N3CCCCC3)n2)cc1	.	.	.	.	.	.
Cn1c(SCC(=O)NCCc2ccccc2)nnc1C1CCCCC1	.	.	.	.	.	.
Cc1c(N=C(N)/N=C(\N)Nc2ccc(Br)cc2)c(=O)n(-c2ccccc2)n1C	.	.	.	.	.	.
